Measurements published in PubChem BioAssay (NCI).
About 83,000 compounds went through this panel and 20% of them were active in at least one assay; those are over-represented in the sample as a whole.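 Testing used 96-well plates and a 48-hour single-concentration exposure. Example: -40 means 40% of the starting cells died.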 Calls of active or inactive are those of the source. Rule for the calls: active = growth percent below 10; inactive = the rest.

What was measured:
Assay in all cases: NCI-60 one-dose screen, 48 h (100 = growth as untreated, 0 = no growth, -100 = all killed)
Conditions in all cases: 10 µM unless noted
NCI-H23 lung = system: NCI-H23 lung
NCI-H226 lung = system: NCI-H226 lung
NCI-H322M lung = system: NCI-H322M lung
HOP-62 NSCLC = system: HOP-62 NSCLC
NCI-H460 lung = system: NCI-H460 lung
HOP-92 NSCLC = system: HOP-92 NSCLC
NCI-H522 lung = system: NCI-H522 lung
A549/ATCC NSCLC = system: A549/ATCC NSCLC
786-0 renal = system: 786-0 renal
COLO 205 colon = system: COLO 205 colon

SMILES: Fc1cc2[nH]ncc2c2c3c(c(-c4cn[nH]c4)nc12)CCCC3
- growth (NCI-H23 lung): -14.5% (active)
- growth (NCI-H226 lung): 1.53% (active)
- growth (NCI-H322M lung): 2.77% (active)
- growth (HOP-62 NSCLC): -10.6% (active)
- growth (NCI-H460 lung): 1.29% (active)
- growth (HOP-92 NSCLC): -7.43% (active)
- growth (NCI-H522 lung): -9.92% (active)
- growth (A549/ATCC NSCLC): 1.75% (active)
- growth (786-0 renal): 12.1% (inactive)
- growth (COLO 205 colon): -43.8% (active)

SMILES: CCCCCCCCCN(CCCCCCCCC)C(C)C(=O)c1ccc2cc(Br)c3ccccc3c2c1 (stereo not given)
- growth (NCI-H23 lung): 77.6% (inactive)
- growth (NCI-H226 lung): 102% (inactive)
- growth (NCI-H322M lung): 116% (inactive)
- growth (HOP-62 NSCLC): 95.6% (inactive)
- growth (NCI-H460 lung): 110% (inactive)
- growth (HOP-92 NSCLC): 72.8% (inactive)
- growth (NCI-H522 lung): 96.5% (inactive)
- growth (A549/ATCC NSCLC): 86.1% (inactive)
- growth (786-0 renal): 90.4% (inactive)
- growth (COLO 205 colon): 81.9% (inactive)

SMILES: CCN(CC)CCCOc1ccc2c(c1)O/C(=C\c1cccc(OC)c1)C2=O
- growth (NCI-H23 lung): 83.9% (inactive)
- growth (NCI-H226 lung): 87.8% (inactive)
- growth (NCI-H322M lung): 89.8% (inactive)
- growth (HOP-62 NSCLC): 104% (inactive)
- growth (NCI-H460 lung): 87.2% (inactive)
- growth (HOP-92 NSCLC): 84.3% (inactive)
- growth (NCI-H522 lung): 98.8% (inactive)
- growth (A549/ATCC NSCLC): 93.5% (inactive)
- growth (786-0 renal): 93.8% (inactive)
- growth (COLO 205 colon): 94.7% (inactive)

SMILES: C[C@H]1[C@H](C)CC[C@]2(C(=O)O)CC[C@]3(C)C(=CC[C@@H]4[C@@]5(C)C/C(=C/c6cccnc6)[C@H](O)C(C)(C)[C@@H]5CC[C@]43C)[C@H]12
- growth (NCI-H23 lung): 14.3% [100 µM] (inactive)
- growth (NCI-H226 lung): -24.2% [100 µM] (active)
- growth (NCI-H322M lung): -16.4% [100 µM] (active)
- growth (HOP-62 NSCLC): -29.1% [100 µM] (active)
- growth (NCI-H460 lung): -31.1% [100 µM] (active)
- growth (HOP-92 NSCLC): -3.06% [100 µM] (active)
- growth (NCI-H522 lung): -4.55% [100 µM] (active)
- growth (A549/ATCC NSCLC): 8.85% [100 µM] (active)
- growth (786-0 renal): 1.92% [100 µM] (active)
- growth (COLO 205 colon): -80.4% [100 µM] (active)

SMILES: O=C1CC(c2ccccc2)Cc2nc3ccc(Br)cc3cc21 (stereo not given)
- growth (NCI-H23 lung): 39.6% (inactive)
- growth (NCI-H226 lung): 24.1% (inactive)
- growth (NCI-H322M lung): 35.9% (inactive)
- growth (HOP-62 NSCLC): 40.4% (inactive)
- growth (NCI-H460 lung): 4.63% (active)
- growth (HOP-92 NSCLC): 40.1% (inactive)
- growth (NCI-H522 lung): -3.56% (active)
- growth (A549/ATCC NSCLC): 23.8% (inactive)
- growth (786-0 renal): 41.2% (inactive)
- growth (COLO 205 colon): -36.3% (active)

SMILES: Cc1cc(C)c(S(=O)(=O)/N=c2/n(-c3ccccc3)nc3n2CCN3C2=NCCN2)c(C)c1
- growth (NCI-H23 lung): 86.7% (inactive)
- growth (NCI-H226 lung): 89% (inactive)
- growth (NCI-H322M lung): 87.1% (inactive)
- growth (HOP-62 NSCLC): 86.8% (inactive)
- growth (NCI-H460 lung): 71.8% (inactive)
- growth (HOP-92 NSCLC): 63.9% (inactive)
- growth (NCI-H522 lung): 103% (inactive)
- growth (A549/ATCC NSCLC): 79.9% (inactive)
- growth (786-0 renal): 89.1% (inactive)
- growth (COLO 205 colon): -28.9% (active)

SMILES: O=C1COCCN1c1ccc(NCc2cn(Cc3ccc(F)cc3)c3ccccc23)cc1
- growth (NCI-H23 lung): 58.9% (inactive)
- growth (NCI-H226 lung): -56.5% (active)
- growth (NCI-H322M lung): 87.3% (inactive)
- growth (HOP-62 NSCLC): 62.5% (inactive)
- growth (NCI-H460 lung): 15.4% (inactive)
- growth (HOP-92 NSCLC): 68.2% (inactive)
- growth (NCI-H522 lung): 58.1% (inactive)
- growth (A549/ATCC NSCLC): 48.4% (inactive)
- growth (786-0 renal): 67.1% (inactive)
- growth (COLO 205 colon): 5.22% (active)

SMILES: Cc1ncc(C(=O)Nc2ccc(CN3CCN(C)CC3)c(C(F)(F)F)c2)cc1C#Cc1c(N)ncc2ccc(C#N)cc12
- growth (NCI-H23 lung): 35.8% (inactive)
- growth (NCI-H226 lung): 19.9% (inactive)
- growth (NCI-H322M lung): 34.4% (inactive)
- growth (HOP-62 NSCLC): 16.5% (inactive)
- growth (NCI-H460 lung): 43.4% (inactive)
- growth (HOP-92 NSCLC): -8.03% (active)
- growth (NCI-H522 lung): 46.9% (inactive)
- growth (A549/ATCC NSCLC): 34.4% (inactive)
- growth (786-0 renal): -51% (active)
- growth (COLO 205 colon): 7.77% (active)

SMILES: COc1ccc(OC)c([N+](=O)[O-])c1C(=O)CNC(C)=O
- growth (NCI-H23 lung): 105% (inactive)
- growth (NCI-H226 lung): 101% (inactive)
- growth (NCI-H322M lung): 105% (inactive)
- growth (HOP-62 NSCLC): 105% (inactive)
- growth (NCI-H460 lung): 107% (inactive)
- growth (HOP-92 NSCLC): 89.9% (inactive)
- growth (NCI-H522 lung): 95.7% (inactive)
- growth (A549/ATCC NSCLC): 100% (inactive)
- growth (786-0 renal): 103% (inactive)
- growth (COLO 205 colon): 114% (inactive)

SMILES: C#C[C@]1(O)CC[C@H]2[C@@H]3CC=C4c5nc(Nc6ccc(OC)cc6OC)sc5CC[C@]4(C)[C@H]3CC[C@@]21C
- growth (NCI-H23 lung): 34.6% (inactive)
- growth (NCI-H226 lung): 24.2% (inactive)
- growth (NCI-H322M lung): 37% (inactive)
- growth (HOP-62 NSCLC): -11.5% (active)
- growth (NCI-H460 lung): 12.4% (inactive)
- growth (HOP-92 NSCLC): 10.4% (inactive)
- growth (NCI-H522 lung): 23% (inactive)
- growth (A549/ATCC NSCLC): 9.68% (active)
- growth (786-0 renal): -54.7% (active)
- growth (COLO 205 colon): -43.2% (active)

SMILES: CCN1CCN(CC(=O)Nc2nc3ccc(NCc4ccc(Cl)cc4)cc3s2)CC1
- growth (NCI-H23 lung): 69.2% (inactive)
- growth (NCI-H226 lung): 60% (inactive)
- growth (NCI-H322M lung): 79.4% (inactive)
- growth (HOP-62 NSCLC): 77.6% (inactive)
- growth (NCI-H460 lung): 54.7% (inactive)
- growth (HOP-92 NSCLC): 31.6% (inactive)
- growth (NCI-H522 lung): 86.3% (inactive)
- growth (A549/ATCC NSCLC): 61.5% (inactive)
- growth (786-0 renal): 73% (inactive)
- growth (COLO 205 colon): 23.8% (inactive)

SMILES: O=C(O)c1cn(C2CC2)c2cc(N3CCN(Cc4cc(Cl)ccc4O)CC3)c(F)cc2c1=O
- growth (NCI-H23 lung): 78.8% (inactive)
- growth (NCI-H226 lung): 82.8% (inactive)
- growth (NCI-H322M lung): 77.9% (inactive)
- growth (HOP-62 NSCLC): 64.1% (inactive)
- growth (NCI-H460 lung): 52% (inactive)
- growth (HOP-92 NSCLC): 59.9% (inactive)
- growth (NCI-H522 lung): 67.5% (inactive)
- growth (A549/ATCC NSCLC): 30.4% (inactive)
- growth (786-0 renal): 85.1% (inactive)
- growth (COLO 205 colon): 75.7% (inactive)

SMILES: CC1Cc2ccc(OCCN(C)C)cc2C1=O (stereo not given)
- growth (NCI-H23 lung): 103% (inactive)
- growth (NCI-H226 lung): 99% (inactive)
- growth (NCI-H322M lung): 97.8% (inactive)
- growth (HOP-62 NSCLC): 96.4% (inactive)
- growth (NCI-H460 lung): 105% (inactive)
- growth (HOP-92 NSCLC): 82.1% (inactive)
- growth (NCI-H522 lung): 106% (inactive)
- growth (A549/ATCC NSCLC): 88.9% (inactive)
- growth (786-0 renal): 101% (inactive)
- growth (COLO 205 colon): 105% (inactive)

SMILES: C[C@@H]1C[C@H]2C(=O)O[C@@H](C)[C@H](NC(=O)[C@H](Cc3cc(F)cc(F)c3)NC(=O)Nc3ccc(C4CC4)cc3F)C(=O)N3CCC[C@H]3C(=O)N3CCCC[C@H]3C(=O)N[C@@H](C)C(=O)N2C1
- growth (NCI-H23 lung): 28.7% (inactive)
- growth (NCI-H226 lung): 19.8% (inactive)
- growth (NCI-H322M lung): 45.4% (inactive)
- growth (HOP-62 NSCLC): 27.8% (inactive)
- growth (NCI-H460 lung): 13.6% (inactive)
- growth (HOP-92 NSCLC): 3.54% (active)
- growth (NCI-H522 lung): 19.4% (inactive)
- growth (A549/ATCC NSCLC): 18.3% (inactive)
- growth (786-0 renal): 20% (inactive)
- growth (COLO 205 colon): -33.2% (active)
